Measured values as given in PubChem BioAssay (NCI).
Values joined by “and” are separate entries in the source; they are usually repeats but may differ in a detail not shown here. Equal values may be shown once. About 83,000 compounds went through this panel and 20% of them were active in at least one assay; those are over-represented in the sample as a whole.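 Each cell line was grown in a 96-well plate and treated with one concentration of compound for 48 hours. Values below 10 were considered active.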 Values without a mark were called inactive. Active and inactive are the calls of the source.

Tested on: MDA-MB-468 breast
Test: NCI-60 one-dose screen, 48 h (100 = growth as untreated, 0 = no growth, -100 = all killed)
Conditions: 10 µM unless noted

SMILES	growth
Cc1cc(=O)oc2cc(Oc3nc(-c4ccccc4)cn4c(-c5ccccc5)cnc34)ccc12	44.2%
O=C1NCC(=O)N(Cc2ccco2)[C@H]1Cc1ccccc1	114%
Cc1ccc(-n2nnnc2N)c(C)c1	115%
CNC(=O)NN	107%
[N-]=[N+]=Nc1ncc(-c2ccc(C(F)(F)F)cc2)c(NC2CCCCCC2)n1	28.9% [100 µM]
O=C1NC(=O)C(=Cc2cn(Cc3cn(Cc4ccc(Cl)cc4Cl)nn3)c3ccccc23)C(=O)N1	2.08% (active)
C=CCOC(=O)C1=C(C)NC2=C(C(=O)CC(C)(C)C2)C1c1ccc(OC)cc1 (stereo not given)	110%
NS(=O)(=O)c1ccc(Nc2nc(O)c(/C=C3\C=Nc4ccccc43)s2)cc1	104%
CC[C@@]12C=CCN3CC[C@]4(c5cc(NC(=O)COc6cc(OCC(=O)Nc7cc8c(cc7OC)N(C)[C@H]7[C@@](O)(C(=O)OC)[C@H](OC(C)=O)[C@]9(CC)C=CCN%10CC[C@]87[C@@H]%109)cc7oc(-c8ccccc8)cc(=O)c67)c(OC)cc5N(C)[C@@H]4[C@](O)(C(=O)OC)[C@H]1OC(C)=O)[C@H]32	72%
COc1cc2ncnc(Nc3ccc(OCc4cccc(F)c4)c(Cl)c3)c2cc1NC(=O)C1CCCC1	-2.53% (active)
Cc1nn(-c2ccccc2)c2c1oc(=O)c1cc(Cl)ccc12	98.7%
COc1cc(/C=C\c2cc(/C=C\c3ccc(O)c(OC)c3)n(C(=O)COc3ccccc3)n2)ccc1O	-1.76% (active)
CC/C=C\C[C@H]1CC=C2C(=O)C=C[C@@H]2CC=CCCCC(=O)O[C@@H](CCCCC)CC=C2C(=O)C=C[C@@H]2CC=CCCCC(=O)O[C@@H](CCCCC)CC=C2C(=O)C=C[C@@H]2CC=CCCCC(=O)O[C@@H](CCCCC)CC=C2C(=O)C=C[C@@H]2CC=CCCCC(=O)O1	29.8% [7.9 µM]
CC1=C(C)C[C@]2(C(=O)O[C@H]3CCCC[C@@H]32)[S@](=O)C1	114%
FCc1nc2nc(Cl)c(Cl)nc2[nH]1	93.2%
NCCCN	107%
COc1cccc(N2CCN(c3ncnc4c3[nH]c3ccc(F)cc34)C[C@@H]2C)c1	-12.5% (active)
CNC(=O)c1cc(Oc2ccc3c(c2)sc2nc(-c4cc(C(F)(F)F)cc(C(F)(F)F)c4)cn23)ccn1	4.64% (active)
C=C1C(=O)O[C@H]2[C@H]1CC/C(COC(=O)NCc1cc[nH]c1)=C\CC[C@@]1(C)O[C@@H]21	16.8%
COc1ccc(/C=C2\N=C(c3ccccc3)N(c3cc(OC)c(OC)cc3C(=O)N3N=C(C)CC3=O)C2=O)cc1	93%

SMILES	growth
COc1ccc(N)c(N)c1	84%
CC1CCCN(CCCCCOc2ccc3oc4ccc(Cl)cc4c(=O)c3c2)C1 (stereo not given)	68.7%
O=[N+]([O-])c1cc2c(cc1Br)C1C(C3C2C(Cl)(Cl)C(Cl)=C(Cl)C3(Cl)Cl)C(Cl)(Cl)C(Cl)=C(Cl)C1(Cl)Cl (stereo not given)	95.7%
COc1cc(C(=O)Nc2cc(O)c(CC=C(C)C)c(O)c2)cc2c1O[C@]1(C)CC[C@@H](O)C(C)(C)[C@H]1C2	36.3%
COc1ccc(-c2cnc(NC(=O)CCCCCCNC(=O)C(O)(O)C(F)(F)F)s2)cc1	-33.6% (active)
CCn1c(Cc2ccccc2Nc2c(Cl)cccc2Cl)nnc1SCC(=O)NN1C(=O)/C(=C/c2cccc(OC)c2OC)SC1=S	99.5%
Cc1ccc(-c2noc(C)n2)cc1	101%
Cc1nnc(-n2c(O)cc(=O)n(-c3ccccc3)c2=S)nc1/C=C/c1ccc(N(C)C)cc1	25.8%
CC(=O)[C@@H]1CC[C@]2(CO)CC[C@]3(C)[C@H](CC[C@@H]4[C@@]5(C)CCCNC(C)(C)[C@@H]5CC[C@]43C)[C@@H]12	106%
COc1ccc(-c2ccccc2)cc1C(=O)c1ccc(-c2ccccc2)cc1	64.6%
Nc1nc2c(s1)CCc1cn(S(=O)(=O)c3ccccc3)cc1-2	83.2%
O=C1CCNC1	107%
COc1cc2c(c(OC)c1OC)C(=O)CC(c1cccc(NC(=O)c3ccccc3Br)c1)O2 (stereo not given)	85.1%
O=C(NCCc1ccccc1)C1CCC(=O)N1Cc1ccc(Br)cc1 (stereo not given)	108%
CCO/C=N/C1=C(C#N)C(c2ccc(OC)cc2)c2sc3c(F)cccc3c2O1 (stereo not given)	17.7%
S=c1ccc2ccccc2[nH]1	98% and 116%
O=C1/C(=C/c2ccc(O)cc2)COc2ccc(-c3ccccc3)cc21	65%
NC(=S)N/N=C/c1ccc(Cl)cc1	97.3%
COc1ccc2c(c1)c(-c1nc(-c3cn(C)c4ncccc34)cs1)cn2CCO	-16.8% (active)
CCCn1nc(C(=O)N2CCCCC2)c2c1CCC(N1CCC(c3ccncc3)CC1)C2 (stereo not given)	104%
